Yp Topo-I inh = Y. pestis Topo-I inhibition via cleavage products; Y. pestis Topo-I cleavage product accumulation, plate reader; activity, % at 10 µM; 360,000 tested, 0.064% active; AID 504884; in the data active means activity above about 50%, passing the limit was not always enough; inconclusive means no clear call, values can overlap the other calls
Rv3671c protease = Rv3671c (M. tuberculosis) protease inhibition; 320,000 tested, 0.048% active; P9WHR9; inhibition, % at 5.96 µM;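 further: extracellular domain of Rv3671c used as enzyme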
Target sequence (P9WHR9 whole entry, looked up, the tested form may be a part): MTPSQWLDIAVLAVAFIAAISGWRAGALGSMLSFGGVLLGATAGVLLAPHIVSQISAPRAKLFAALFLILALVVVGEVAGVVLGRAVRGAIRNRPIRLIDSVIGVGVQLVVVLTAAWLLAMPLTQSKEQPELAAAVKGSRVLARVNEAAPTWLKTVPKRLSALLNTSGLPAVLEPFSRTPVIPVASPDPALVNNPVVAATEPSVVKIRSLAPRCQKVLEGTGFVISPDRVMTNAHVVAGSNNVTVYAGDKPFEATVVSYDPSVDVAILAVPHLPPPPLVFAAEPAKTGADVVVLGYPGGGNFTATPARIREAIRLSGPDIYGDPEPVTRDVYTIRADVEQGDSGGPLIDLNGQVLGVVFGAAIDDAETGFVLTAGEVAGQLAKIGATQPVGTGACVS
PfHsp40 yeast = rescue of PfHsp40-mediated yeast toxicity | 340,000 tested, 0.68% active | AID 504582 | growth rescue, % at 12.5 µM | S. cerevisiae expressing PfHsp40, growth rescue, ATP luminescence; in the data active means growth rescue above about 28%, passing the limit was not always enough; inconclusive means no clear call, values can overlap the other calls;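 further: yeast W303a lacking pdr1 and pdr3 grown in galactose medium; growth measured after three days at 30 °C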
FadD28 binding = M. tuberculosis FadD28 bisubstrate binding inhibition; FadD28 bisubstrate probe binding, fluorescence polarization; inhibition, % at 12.5 µM; 360,000 tested, 0.22% active; AID 588549; in the data active means inhibition above about 8.5%, passing the limit was not always enough; inconclusive means no clear call, values can overlap the other calls
Mtb UGM inh = inhibitors of M. tuberculosis UDP-galactopyranose mutase; P9WIQ1; purified UGM, fluorescence polarization probe displacement; inhibition, % at 10 µM; 320,000 tested, 0.06% active; AID 504406; in the data active means inhibition above about 10%, passing the limit was not always enough; inconclusive means no clear call, values can overlap the other calls
Mtb betalactam = beta-lactam sensitization of Mtb H37Rv. M. tuberculosis H37Rv growth with meropenem, percent inhibition. inhibition, % at 25 µM. AID 434955. 330,000 tested, 0.27% active; call rule not given here;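 further: growth measured after seven days incubation then overnight dye step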
Rv3671c cf = confirmation of M. tuberculosis Rv3671c protease inhibitors; 140 tested, 40% active; inhibition, % at 5.96 µM; shares compounds with Rv3671c protease
DNA intercalat = intercalates into DNA, flagged in counter-screen; AC50, µM; acridine orange-DNA binding, fluorescence polarization; shares compounds with Mtb UGM inh; 35 tested, 60% active; AID 463198;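 active means fitted AC50 no greater than ten times the top concentration tested, cut at about 17 µM in these data; inconclusive means flat fit with 30 to 70% signal change, or an unreliable fit; inactive means AC50 beyond ten times the top concentration tested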
Of the large screens only hits and unclear results are named; the others gave an inactive call (follow-up assays come after a bar, where shown). Rows were chosen to be rich in hits. Some 0.98% of all compounds tested hit in one or more screens of this group. Unless noted, no stated cut-off is given here; in the data, active means inhibition above about 38%; inactive means the rest.

CC(C)(C)NC(=O)NC(=O)CSc1nnc(-c2ccccc2F)n1N	none
N#CC1(P(=O)(c2ccccc2)c2ccccc2)CCCC1	Rv3671c protease 81 | Rv3671c cf inactive
Cc1cc(OC(=O)c2ccco2)c2c(C)cc(=O)oc2c1	Rv3671c protease 47 | Rv3671c cf 74
CCc1cc(=O)oc2cc(C)cc(OC(=O)c3ccco3)c12	Rv3671c protease 58 | Rv3671c cf 78
O=C1CCC(=O)c2ccc3c4c(ccc1c24)CC3	none (no result: Rv3671c protease, Mtb UGM inh, Mtb betalactam)
O=C(CCCN1C(=O)/C(=C\c2ccccc2)SC1=S)Nc1ccc(O)cc1C(=O)O	none
CC1CCN(S(=O)(=O)c2ccc3[nH]c(=O)c(=O)[nH]c3c2)CC1	Rv3671c protease 62 | Rv3671c cf inactive
CCOC(=O)NC(=O)/C(C#N)=C\Nc1sccc1C(=O)OC	Rv3671c protease 41 | Rv3671c cf inactive
N#CCCN(CCC#N)C(=O)C1c2ccccc2Oc2ccccc21	Rv3671c protease 84, FadD28 binding 11, Mtb UGM inh 73 | Rv3671c cf inactive
CCc1nc2ccc(C(=O)NCc3cccs3)cn2c1N(C)Cc1nccs1	none (no result: Rv3671c protease, PfHsp40 yeast, Mtb UGM inh, Mtb betalactam)
CC(=O)Nc1ccc(-c2noc(-c3csc([C@@H]4C[C@H](O)[C@@H](CO)O4)n3)n2)cc1	none (no result: Rv3671c protease, PfHsp40 yeast, Mtb UGM inh, Mtb betalactam)
O=C(Cn1nc(-c2ccccc2)c2ccccc2c1=O)Nc1ccc(F)cc1	none
Cc1cccc2c(=O)oc(-c3ccccc3Cl)nc12	Rv3671c protease 51 | Rv3671c cf 72
Cc1nn(C)c(C)c1N1C(=O)c2cccc3c(N)ccc(c23)C1=O	Mtb UGM inh 68 | DNA intercalat 6.1
C=CCN(CC=C)C(=S)NC(=O)c1ccc(OC)cc1	none
Cc1ccc(Cl)cc1N1CCN(C(=O)C2CCN(S(C)(=O)=O)CC2)CC1	none | DNA intercalat inactive
O=C(O)Cn1nnc(-c2ccccc2)c1COc1ccccc1	none (no result: Rv3671c protease, PfHsp40 yeast, Mtb UGM inh, Mtb betalactam)
CCOc1ccc(-c2cc(C(=O)NCc3ccccc3)[nH]n2)c(C)c1	none (no result: Rv3671c protease, PfHsp40 yeast, Mtb UGM inh, Mtb betalactam)
CCCCN1C(=O)C(CC(=O)NCc2ccco2)CC(C(=O)N2CCOCC2)=C1C (configuration not stated)	none (no result: Rv3671c protease, PfHsp40 yeast, Mtb UGM inh, Mtb betalactam)
O=C(NCC1CCCO1)c1onc(CSc2ccc(Cl)cc2)c1C(=O)O (configuration not stated)	Rv3671c protease 84 | Rv3671c cf inactive
c1ccc(-c2nc3cc4ccccc4cc3[nH]2)nc1	Rv3671c protease 39 | Rv3671c cf 44
Cc1[nH]c2ccccc2c1N=Nc1ccc(F)cc1	none
CC1(C)CC(NC(=O)C2CCC(=O)N(Cc3ccccc3F)C2)CC(C)(C)C1 (configuration not stated)	none (no result: Rv3671c protease, Mtb UGM inh, Mtb betalactam)
CC(C)(C)c1ccc(Oc2coc3cc(OCC(=O)O)ccc3c2=O)cc1	Rv3671c protease 49 | Rv3671c cf inactive
COc1ccc(Oc2c(C)oc3cc(OC(=O)N(C)C)ccc3c2=O)cc1	none
COCCCN1C(=O)C(CC(=O)NC2CC2)CC(C(=O)N(C(C)C)C(C)C)=C1C (configuration not stated)	none (no result: Yp Topo-I inh, Rv3671c protease, PfHsp40 yeast, Mtb UGM inh, Mtb betalactam)
CC(C)(C)C1(C)OC(=O)C(=Cc2ccc(OCC(=O)Nc3ccccc3)cc2)C(=O)O1 (configuration not stated)	none | DNA intercalat inactive
COc1cccc(/C=N/Nc2ccc([N+](=O)[O-])cn2)c1O	Rv3671c protease 81 | Rv3671c cf inactive
Nc1ccc2nc(-c3ccc(-c4nc5ccc(N)cc5[nH]4)cc3)[nH]c2c1	Rv3671c protease 39 (no result: Yp Topo-I inh, PfHsp40 yeast, FadD28 binding) | Rv3671c cf 50
CCCc1cc(=O)oc2cc(C)cc(OCC(=O)NC3CCN(Cc4ccccc4)CC3)c12	Rv3671c protease 125 | Rv3671c cf inactive
COc1ccc(CN(C)C(=O)c2cccc(S(=O)(=O)N3CCCc4ccccc43)c2)c(OC)c1OC	none (no result: Rv3671c protease, Mtb UGM inh, Mtb betalactam)
CC(C)(C)C(=O)C(Cc1ccccc1Cl)n1cncn1 (configuration not stated)	none
CC(C)NC(=O)Cn1nnc(-c2ccccc2)c1COc1ccc2ccccc2c1	none (no result: Rv3671c protease, PfHsp40 yeast, Mtb UGM inh, Mtb betalactam)
CC(=O)Nc1ccc(-c2cn3ccsc3n2)cc1	none | DNA intercalat inactive
CC(=O)c1c(OC(=O)c2ccco2)c2ccccc2n1C	Rv3671c protease 74 | Rv3671c cf 77
CC(=O)c1sc2ccccc2c1OC(=O)c1ccco1	Rv3671c protease 61, PfHsp40 yeast inconclusive | Rv3671c cf 56
Oc1ccc(/C=N/Nc2ccnc3cc(Cl)ccc23)cc1O	Rv3671c protease 54, FadD28 binding 12 | Rv3671c cf inactive
O=C1c2ccccc2NC(c2ccco2)N1O (configuration not stated)	none
CCC(=O)N1CCC1(C)C(=O)Nc1ccc2c(c1)CCN2C(C)=O (configuration not stated)	none (no result: Rv3671c protease, PfHsp40 yeast, Mtb UGM inh, Mtb betalactam)
COc1ccc(CNn2c(-c3cccc(C)c3)nc3ccccc3c2=O)cc1OC	none
Cc1cc2c(N)cccc2nn1	Rv3671c protease 55 | Rv3671c cf inactive
OCCOCCn1c(C2CCCN2c2nc(-c3ccc(F)cc3)cs2)nc2cc(C(F)(F)F)ccc21 (configuration not stated)	PfHsp40 yeast inconclusive
Cc1ccc(S(=O)(=O)N2CCN(C(=O)c3cc4c(s3)CCCC4)CC2)c(C)c1	none
O=C1CCN2C=Nc3cccc4ccc1c2c34	Mtb UGM inh 39 | DNA intercalat 13

Source: PubChem BioAssay
